Assay results: ChEMBL document CHEMBL3988442, “University of Dundee, Small-Polar-MMV Screening Library” (2021)

What was measured:
[1] = biological target: T1, Aspartate--tRNA(Asp/Asn) ligase (Mycobacterium tuberculosis (strain ATCC 25618 / H37Rv)) (UniProt P9WFW3); experiment: Assay for Asp RNA synthetase-1 from Mycobacterium tuberculosis; assay type: functional; set-up: scale not given: direction of the effect not stated beside the values; details: 30 µM; note: in the data most compounds retested in dose-response had high values
T1 sequence (whole entry): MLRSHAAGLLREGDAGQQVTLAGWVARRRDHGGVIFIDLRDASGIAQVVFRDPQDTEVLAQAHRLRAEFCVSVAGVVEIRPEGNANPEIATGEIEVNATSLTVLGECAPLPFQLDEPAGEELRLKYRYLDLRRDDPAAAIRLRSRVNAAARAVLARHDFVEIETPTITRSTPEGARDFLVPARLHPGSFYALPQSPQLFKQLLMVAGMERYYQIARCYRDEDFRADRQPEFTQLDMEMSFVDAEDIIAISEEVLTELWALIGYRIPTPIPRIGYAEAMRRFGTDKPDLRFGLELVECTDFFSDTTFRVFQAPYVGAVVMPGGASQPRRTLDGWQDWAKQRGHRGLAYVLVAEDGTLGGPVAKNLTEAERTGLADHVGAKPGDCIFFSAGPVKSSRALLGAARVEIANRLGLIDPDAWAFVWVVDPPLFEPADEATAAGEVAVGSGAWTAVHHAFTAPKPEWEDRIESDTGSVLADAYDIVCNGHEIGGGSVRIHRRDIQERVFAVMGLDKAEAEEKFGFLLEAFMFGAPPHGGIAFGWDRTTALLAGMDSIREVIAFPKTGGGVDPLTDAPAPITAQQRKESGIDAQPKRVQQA

[2] = biological target: Shiga toxin 2 (Escherichia coli O157:H7) (UniProt P09385+P09386); experiment: E. coli 0.157:H7 Shiga Toxin SOP - stx2 screening assay; assay type: functional; set-up: scale not given: direction of the effect not stated beside the values; details: 30 µM

SMILES | Percent Effect [1] | Percent Effect [2]
Cc1nc(C2CCCN2CC(=O)NCCc2ccsc2)no1 (configuration not stated) | 1.22% | -9.77%
O=C(NCC(Cc1cccc(F)c1)N1CCCC1=O)c1cnccn1 (configuration not stated) | -5.12% | -15.9%
O=C(Cc1ccc(-n2cccn2)cc1)N1CCCC(n2cccn2)C1 (configuration not stated) | -2.94% | -22.3%
Cc1cccc(CC(=O)NCCCOC(C)C)c1 | -4.16% | -10.2%
CC(O)CN1CCN(C(=O)CN(C)c2cnccn2)CC1 (configuration not stated) | 4% | -8.23%
CCc1c(C)nc2cc(C3CCN(Cc4ccccc4F)C3)nn2c1O (configuration not stated) | 4.45% | -125%
COCC(=O)N1CC[C@@H]2O[C@@H](COCc3csc(C)n3)CC[C@@H]21 | 7.78% | -9.07%
COc1ccccc1CC(=O)N1CCC(NCc2cccnc2)CC1 | 1.11% | 22.4%
O=C(c1ccccc1N1CCOCC1)N1CCCC(n2cccn2)C1 (configuration not stated) | 0.062% | 19.5%
Cc1cc(=O)[nH]c(CCNC(=O)C(c2ccc(F)cc2)N(C)C)n1 (configuration not stated) | -1.19% | -71.7%
CN(C)CC(=O)N1CCC2(CC1)COC(COc1ccccn1)C2 (configuration not stated) | 2.27% | -20.6%
COCCCC(=O)NS(=O)(=O)c1ccc2c(c1)OCCCO2 | -1.35% | 23.1%
Cc1nc(C)n(CC2CCCN(CCCOc3ccccc3)C2)n1 (configuration not stated) | 0.568% | 8.48%
Cc1cnn(CC2CCCN2C(=O)Cc2n[nH]c3ccccc23)c1 (configuration not stated) | -2.71% | 12.2%
COc1cccc(-n2c(C)cc(C(=O)O)c2C)c1 | -3.77% | 5.95%
Cc1cc(=O)n(CC(=O)NCCC(C)C)c(-c2cccc(Cl)c2)n1 | 12.2% | -9.6%
O=C(c1ccc(F)c(F)c1)N1CCCSCC1CN1CCCC1 (configuration not stated) | 3.66% | 2.2%
CC(C)CN1C(=O)C2(CCN(Cc3nccs3)C2)c2ccccc21 (configuration not stated) | -0.662% | -65.4%
COc1cc(CNCc2c(C)nn(C)c2N(C)C)ccn1 | 3.75% | 13%
O=C1C[C@H]2[C@@H](CCN2C(=O)c2ccccc2)N1CCN1CCOCC1 | -3.74% | -0.799%
CS(=O)(=O)NCc1cc2n(n1)CCCN(Cc1cccc(C#N)c1)C2 | 0.342% | 18.6%
Cn1ccnc1-c1ccccc1C(=O)N1CCc2c(nc(N)[nH]c2=O)C1 | 2.08% | -35.7%
O=C(c1ccccn1)N1Cc2nccn2CC(CN2CCOCC2)C1 (configuration not stated) | 11.5% | -21.6%

SMILES | Percent Effect [1] | Percent Effect [2]
CO[C@H]1CO[C@@]2(CCCN(C(=O)C3=CCCCC3)C2)C1 | 8.41% | -11.8%
Cn1cc(C[C@H]2[C@@H](O)CCN2C(=O)C2CC=CC2)cn1 | 7.16% | -21.6%
COCC(=O)NC1CC2(CCN(Cc3ccco3)CC2)c2ccccc21 (configuration not stated) | 5.52% | -5.13%
COc1cc(C)nc(N2CCN(C(=O)c3ccc(Cl)o3)CC2)n1 | 0.508% | 20%
Cc1ccc(Oc2ccc(NC(=O)NCC3CCOC3)cn2)cc1C (configuration not stated) | 0.322% | -6.2%
O=C(COCC1CC1)N1CCCC(n2cccn2)C1 (configuration not stated) | 4.67% | -15.2%
Cc1nc2c(c(C)c1CC(=O)Nc1cccc(C#N)c1)c(=O)[nH]n2C | 4.67% | 5.09%
c1cnnc(N2CCCC2CNCc2ccsc2)c1 (configuration not stated) | -3.81% | -8.21%
CN(C)CCOCC1CN(C(=O)[C@H]2CCCO2)Cc2ccnn2C1 (some centres not stated) | 0.379% | -15.2%
CC(=O)NCCc1ccc(S(=O)(=O)N(CC(C)C)C(C)C)s1 | 7.1% | -42.2%
CN(Cc1nc(C2CC2)no1)C1CCCN(c2cccnn2)C1 (configuration not stated) | -4.8% | 0.986%
Cc1nn(C)c(C)c1CCC(=O)N1CCCC1Cn1cccn1 (configuration not stated) | -0.943% | 2.75%
O=C1N(CCCc2ccccc2)CCCC1(O)CNCc1ccccc1 (configuration not stated) | 4.53% | -10.3%
Cc1csc2c(=O)n3c(nc12)CCN(C(=O)c1cccnc1)CC3 | -0.521% | 6.12%
CC(C)Nc1ncnc2c1CCN(C(=O)Cc1ccccn1)CC2 | 3.17% | -44.7%
CCCOc1cccc(CNC(=O)CN2CCN(C)CC2C)c1 (configuration not stated) | 2.62% | -7.72%
CNC(=O)NC(=O)Cn1cc(-c2ccccc2)cn1 | -2.46% | 5.7%
Cc1nc(C)n(CC2CCCN2CCCc2ccccc2)n1 (configuration not stated) | 0.747% | -14.3%
CC(c1nc(C2CC2)no1)N1CCN(CCOCC(F)(F)F)CC1 (configuration not stated) | -1.02% | -10.3%
CCO[C@@H]1CO[C@@]2(CCCN(S(=O)(=O)c3cccnc3)C2)C1 | 9.04% | -20%
Cc1ccc(NCc2cncc3c2CCN(C(=O)C2CC=CC2)C3)nn1 | 6.32% | -38%
COc1cc(CNCCc2cnn(C)c2)cc2c1OCCO2 | -1.03% | 10.4%
CCC(=O)N1CCC(O)(c2ncc(OC)nc2OC)CC1 | 1.66% | 16.1%
